# Calls of active or inactive are those of the source.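 The calls were made as follows: active = cell survival after UV exposure 2 SD above solvent-only control wells at 10 µM, confirmed on one or two repeats; inactive = the rest.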
# Assay: protection of CHO cells from pyrene-fatty acid UV killing, primary screen, phospholipid biosynthesis inhibitor project, ZR-82 cells, Analyticon library, screen 2 (AID 1347383);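 also: survival reflects blocked phospholipid synthesis cutting uptake of the phototoxic fatty acid; compound and fatty acid exposure 3 h then viability read next day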
# Conditions: ZR-82 CHO cells, CellTiter Blue, at 10 µM, peroxisome-deficient CHO-K1 variant, with DGAT-1, DGAT-2 and ACAT inhibitors
row,SMILES,outcome
1,CC/C=C/C=C/C1(C)OC(=O)C(C(C)=O)=C1O (stereo not given),inactive
2,C=C(COC(=O)C(C)C)C1Oc2cc(C(C)=O)ccc2C1OC(=O)C(C)C (stereo not given),inactive
3,OC1C(O)C(O)C(O)C(O)C1O (stereo not given),inactive
4,Cc1c(O)cc(O)c2c1OC(c1ccccc1)CC2=O (stereo not given),inactive
5,Cc1c(O)cc2c(c1O)C(=O)[C@@H](O)[C@H](c1ccc(O)c(O)c1)O2,inactive
6,C=C1[C@H]2CC[C@H](C(=O)O)[C@@]23CC[C@H](C3)C1(C)C,inactive
7,COC1OC(OC)C(O)(CC/C=C(\C)CC/C=C(\C)C(=O)O)C1O (stereo not given),inactive
8,O=c1ccc2cc3ccoc3cc2o1,inactive
9,COc1c2c(nc3occc13)C(CC=C(C)C)(OC)C(O)CC2 (stereo not given),inactive
10,COc1ccc(-c2coc3cc(O)ccc3c2=O)cc1,inactive
11,C=C1C(=O)O[C@@H]2C=C(C)[C@@H]3CC[C@@](C)(O)[C@@H]3C[C@H]12,inactive
12,C=CC(C)(C)c1cc(/C=C/C(=O)c2ccc(OC)cc2)c(O)cc1O,inactive
13,COc1cc(CC(C)C(C)Cc2ccc(O)c(OC)c2)ccc1O (stereo not given),inactive
14,CC(C)CNC(=O)/C=C/C=C/Cc1cccs1,inactive
15,Cc1cc2c(CO)cc(O)cc2o1,inactive
16,Cc1c(O)cc2c(c1O)C(=O)c1ccccc1C2=O,inactive
17,C=C1C2=C(C(=O)N1OC)[C@H](O)[C@](C)(O)[C@H](CCCCC)O2,inactive
18,O=C(/C=C/c1ccc(O)c(O)c1)N[C@@H](Cc1ccc(O)c(O)c1)C(=O)O,inactive
19,O=C(O)/C=C/c1ccccc1O,inactive
20,COc1ccc(-c2coc3cc(O)ccc3c2=O)cc1O,inactive

# Source: PubChem BioAssay AID1347383 (Zoeller Lab, School of Medicine, Boston University, 2020)
